Test results reported in PubChem BioAssay.
Values without a mark were called inactive. This is one part of the list. Activity calls are given as the source filed them.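 Rule for the calls, unless noted: active = mean inhibition over 43.08%, the solvent-only control mean plus 3 SD; inactive = the rest.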

Assays:
[1] = target: Nuclear receptor coactivator 3 (Homo sapiens) (UniProt Q9Y6Q9); experiment: SRC3 coactivator transcriptional activity inhibitors, confirmation, cell-based, luminescence, quadruplicate (AID 588792); details: HEK293 GAL4-SRC3 luciferase reporter, at 3.6 µM, stronger effect = higher value;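 note: 0% = DMSO treated cells and 100% = gossypol at 36 µM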
Chain of Nuclear receptor coactivator 3 (Homo sapiens) (Q9Y6Q9 whole entry, looked up, the tested form may be a part): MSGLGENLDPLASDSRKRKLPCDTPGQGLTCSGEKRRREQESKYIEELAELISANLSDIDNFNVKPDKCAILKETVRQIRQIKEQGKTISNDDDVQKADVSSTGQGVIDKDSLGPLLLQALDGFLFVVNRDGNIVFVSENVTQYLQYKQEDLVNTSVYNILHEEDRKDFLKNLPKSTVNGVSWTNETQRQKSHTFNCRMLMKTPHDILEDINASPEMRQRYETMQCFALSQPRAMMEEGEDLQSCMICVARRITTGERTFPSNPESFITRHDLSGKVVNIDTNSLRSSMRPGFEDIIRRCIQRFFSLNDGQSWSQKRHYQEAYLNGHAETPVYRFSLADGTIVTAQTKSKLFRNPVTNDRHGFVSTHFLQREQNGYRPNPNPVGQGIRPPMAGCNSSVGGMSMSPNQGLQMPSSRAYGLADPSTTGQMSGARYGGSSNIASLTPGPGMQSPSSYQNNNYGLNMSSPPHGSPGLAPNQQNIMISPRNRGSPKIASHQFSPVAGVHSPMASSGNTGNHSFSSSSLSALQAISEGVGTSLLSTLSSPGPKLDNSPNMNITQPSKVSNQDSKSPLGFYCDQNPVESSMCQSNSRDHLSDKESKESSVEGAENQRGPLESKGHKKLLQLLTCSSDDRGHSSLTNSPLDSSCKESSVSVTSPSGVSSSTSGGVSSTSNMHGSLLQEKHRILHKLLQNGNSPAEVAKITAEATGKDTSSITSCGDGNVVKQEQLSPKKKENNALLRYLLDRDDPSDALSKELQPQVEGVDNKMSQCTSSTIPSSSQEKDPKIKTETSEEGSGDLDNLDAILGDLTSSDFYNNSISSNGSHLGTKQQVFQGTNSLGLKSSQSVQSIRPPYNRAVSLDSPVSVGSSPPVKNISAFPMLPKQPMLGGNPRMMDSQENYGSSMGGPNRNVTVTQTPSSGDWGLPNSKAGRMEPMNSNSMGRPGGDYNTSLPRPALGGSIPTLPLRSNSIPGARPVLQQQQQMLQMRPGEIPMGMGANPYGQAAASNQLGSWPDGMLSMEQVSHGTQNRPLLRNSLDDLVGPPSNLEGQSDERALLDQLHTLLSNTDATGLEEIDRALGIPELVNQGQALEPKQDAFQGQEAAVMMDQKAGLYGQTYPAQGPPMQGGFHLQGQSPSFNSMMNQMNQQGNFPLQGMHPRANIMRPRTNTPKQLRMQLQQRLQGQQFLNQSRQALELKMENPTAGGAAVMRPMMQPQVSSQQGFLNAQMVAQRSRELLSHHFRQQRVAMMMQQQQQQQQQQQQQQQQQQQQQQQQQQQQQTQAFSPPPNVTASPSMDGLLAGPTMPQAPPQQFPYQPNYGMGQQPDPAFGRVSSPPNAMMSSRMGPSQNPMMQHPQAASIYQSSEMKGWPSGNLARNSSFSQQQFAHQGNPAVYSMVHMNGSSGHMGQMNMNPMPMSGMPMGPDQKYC

[2] = tested on: transactivating tegument protein VP16 (Human herpesvirus 1), Gal4-VP16 luciferase reporter; experiment: VP16 transactivation inhibitors, counter-screen for SRC3 inhibitor project, cell-based, luminescence, high throughput (AID 588794; in the data active = inhibition above about 30%); details: mammalian cells, VP16-driven luciferase reporter luminescence; at 3.6 µM; stronger effect = higher value
[3] = tested on: transactivating tegument protein VP16 (Human herpesvirus 1); experiment: VP16 transactivation reporter inhibitors, counter-screen for SRC2 inhibitor project, cell-based, luminescence, single concentration (AID 652007; in the data active = inhibition above about 36%); details: cell-based VP16 transactivation luciferase reporter, at 8.9 µM, stronger effect = higher value
[4] = target: Nuclear receptor coactivator 2 (Homo sapiens) (UniProt Q15596); experiment: SRC2 coactivator transcriptional activity inhibitors, confirmation, cell-based, luminescence, HEK293, triplicate (AID 652008;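 active = mean inhibition above 46.5%, the solvent-only control mean plus 3 SD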;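 note: 0% = DMSO-treated cells and 100% = Gossypol at 36 µM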); details: HEK293 GAL4-SRC2 luciferase reporter, at 8.9 µM, stronger effect = higher value
Chain of Nuclear receptor coactivator 2 (Homo sapiens) (Q15596 whole entry, looked up, the tested form may be a part): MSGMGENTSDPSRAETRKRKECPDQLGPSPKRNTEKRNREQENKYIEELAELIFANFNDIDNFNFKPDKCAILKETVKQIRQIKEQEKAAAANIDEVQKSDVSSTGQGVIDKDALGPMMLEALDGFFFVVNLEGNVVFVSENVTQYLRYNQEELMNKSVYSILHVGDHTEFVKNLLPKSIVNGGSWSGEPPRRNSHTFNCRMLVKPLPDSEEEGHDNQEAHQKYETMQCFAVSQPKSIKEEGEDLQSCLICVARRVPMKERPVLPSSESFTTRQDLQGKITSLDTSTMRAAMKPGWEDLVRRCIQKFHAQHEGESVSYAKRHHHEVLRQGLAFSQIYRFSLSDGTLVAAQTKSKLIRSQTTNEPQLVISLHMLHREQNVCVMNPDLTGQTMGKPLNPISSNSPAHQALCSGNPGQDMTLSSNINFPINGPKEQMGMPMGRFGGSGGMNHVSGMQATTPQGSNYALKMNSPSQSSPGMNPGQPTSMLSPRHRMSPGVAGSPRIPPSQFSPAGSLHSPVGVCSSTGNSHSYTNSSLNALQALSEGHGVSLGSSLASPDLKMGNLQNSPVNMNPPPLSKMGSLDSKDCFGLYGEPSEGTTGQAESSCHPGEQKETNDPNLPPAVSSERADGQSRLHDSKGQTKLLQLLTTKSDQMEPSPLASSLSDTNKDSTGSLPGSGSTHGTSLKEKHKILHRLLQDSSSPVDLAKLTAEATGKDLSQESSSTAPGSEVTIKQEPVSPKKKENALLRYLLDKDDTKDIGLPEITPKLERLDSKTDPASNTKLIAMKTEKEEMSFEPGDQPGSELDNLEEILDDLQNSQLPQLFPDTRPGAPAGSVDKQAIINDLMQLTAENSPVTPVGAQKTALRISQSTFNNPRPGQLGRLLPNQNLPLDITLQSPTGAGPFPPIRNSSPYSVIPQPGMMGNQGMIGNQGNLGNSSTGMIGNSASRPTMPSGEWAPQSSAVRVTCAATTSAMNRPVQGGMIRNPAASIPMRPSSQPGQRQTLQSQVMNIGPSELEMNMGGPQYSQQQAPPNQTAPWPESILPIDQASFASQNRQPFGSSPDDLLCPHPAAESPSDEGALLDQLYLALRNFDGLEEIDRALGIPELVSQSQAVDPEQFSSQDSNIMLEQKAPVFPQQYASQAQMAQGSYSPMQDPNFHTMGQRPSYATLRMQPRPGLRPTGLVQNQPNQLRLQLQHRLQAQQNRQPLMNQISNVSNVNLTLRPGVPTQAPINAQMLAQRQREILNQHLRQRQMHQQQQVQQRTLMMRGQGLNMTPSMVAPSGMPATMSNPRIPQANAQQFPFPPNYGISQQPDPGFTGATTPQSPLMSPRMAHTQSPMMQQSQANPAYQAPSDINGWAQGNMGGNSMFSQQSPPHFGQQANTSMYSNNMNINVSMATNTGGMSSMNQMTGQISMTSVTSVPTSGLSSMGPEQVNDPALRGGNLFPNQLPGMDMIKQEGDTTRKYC

[5] = StAR promoter reporter inhibitors, counter-screen for LRH-1 inverse agonist project, cell-based, luminescence, high throughput (AID 651611; in the data active = inhibition above about 28%); details: StAR promoter luciferase reporter counterscreen, at 3.6 µM, stronger effect = higher value
[6] = target: Nuclear receptor subfamily 5 group A member 2 (Homo sapiens) (UniProt O00482); experiment: LRH-1 (NR5A2) inverse agonists, retest, confirmation, cell-based, luminescence (AID 651613; in the data active = inhibition above about 42%;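 note: HEK293T cells co-transfected with LRH-1 and StAR promoter luciferase reporter; 0% = vehicle wells and 100% = parental cells lacking receptor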); details: cell-based LRH-1 luciferase reporter, inverse agonism; at 3.6 µM; stronger effect = higher value
Chain of Nuclear receptor subfamily 5 group A member 2 (Homo sapiens) (O00482 whole entry, looked up): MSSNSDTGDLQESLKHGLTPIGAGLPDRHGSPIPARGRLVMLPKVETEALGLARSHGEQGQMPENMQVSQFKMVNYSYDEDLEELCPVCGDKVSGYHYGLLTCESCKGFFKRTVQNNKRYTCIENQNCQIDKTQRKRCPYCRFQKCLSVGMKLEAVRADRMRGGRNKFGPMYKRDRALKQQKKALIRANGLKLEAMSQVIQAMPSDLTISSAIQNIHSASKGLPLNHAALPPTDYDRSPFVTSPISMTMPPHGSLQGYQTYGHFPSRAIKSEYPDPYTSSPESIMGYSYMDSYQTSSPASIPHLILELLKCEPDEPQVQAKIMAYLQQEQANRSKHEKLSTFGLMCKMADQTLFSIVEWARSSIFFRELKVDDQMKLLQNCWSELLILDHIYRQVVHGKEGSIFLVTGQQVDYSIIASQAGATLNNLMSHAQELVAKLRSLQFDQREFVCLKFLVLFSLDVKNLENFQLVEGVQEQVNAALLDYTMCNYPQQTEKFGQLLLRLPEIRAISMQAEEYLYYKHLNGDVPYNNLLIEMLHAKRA

[7] = target: Steroidogenic factor 1 (Homo sapiens) (UniProt Q13285); experiment: SF1 (NR5A1) inverse agonists, counter-screen for LRH-1 inverse agonist project, cell-based, luminescence, high throughput (AID 651614; in the data active = inhibition above about 44%;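 note: cells cotransfected with StAR promoter reporter and SF1 expression vector; 0% = vehicle on cells with receptor and 100% = vehicle on cells lacking receptor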); details: cell-based SF1 luciferase reporter, at 3.6 µM, stronger effect = higher value
Chain of Steroidogenic factor 1 (Homo sapiens) (Q13285 whole entry, looked up, the tested form may be a part): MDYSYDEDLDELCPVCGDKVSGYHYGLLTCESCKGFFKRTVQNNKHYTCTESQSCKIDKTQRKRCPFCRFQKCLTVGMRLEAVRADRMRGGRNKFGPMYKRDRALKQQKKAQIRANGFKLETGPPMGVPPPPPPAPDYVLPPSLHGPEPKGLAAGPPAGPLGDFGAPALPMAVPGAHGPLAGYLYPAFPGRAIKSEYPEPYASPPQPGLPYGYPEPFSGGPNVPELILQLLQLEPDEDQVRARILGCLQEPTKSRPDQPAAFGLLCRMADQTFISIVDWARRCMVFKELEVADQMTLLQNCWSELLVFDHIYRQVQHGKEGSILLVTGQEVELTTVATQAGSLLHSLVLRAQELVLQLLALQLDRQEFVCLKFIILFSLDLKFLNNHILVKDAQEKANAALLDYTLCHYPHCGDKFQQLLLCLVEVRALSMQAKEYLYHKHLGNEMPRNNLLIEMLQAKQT

[8] = VP16 transactivation reporter inhibitors, counter-screen for LRH-1 inverse agonist project, cell-based, luminescence, high throughput (AID 651615; in the data active = inhibition above about 33%); details: Gal4-VP16 luciferase reporter cells, at 3.6 µM, stronger effect = higher value
[9] = Gal4-VP16 luciferase reporter inhibitors, counter-screen for COUP-TFII antagonist project, cell-based, luminescence, HEK293 (AID 687007; in the data active = inhibition above about 13%); details: at 8.5 µM, stronger effect = higher value
[10] = target: COUP transcription factor 2 (Homo sapiens) (UniProt P24468); experiment: NR2F2 transcriptional activity inhibitors, confirmation, cell-based, luciferase reporter, HEK293, triplicate (AID 687008;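 active = mean inhibition over three repeats above a set limit taken from the earlier primary screen, cut at about 38% in these data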;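 note: 100% = cells given the luciferase reporter alone without the COUP-TF2 vector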); details: HEK293 NGFI-A luciferase reporter, luminescence; at 8.5 µM; stronger effect = higher value
Chain of COUP transcription factor 2 (Homo sapiens) (P24468 whole entry, looked up): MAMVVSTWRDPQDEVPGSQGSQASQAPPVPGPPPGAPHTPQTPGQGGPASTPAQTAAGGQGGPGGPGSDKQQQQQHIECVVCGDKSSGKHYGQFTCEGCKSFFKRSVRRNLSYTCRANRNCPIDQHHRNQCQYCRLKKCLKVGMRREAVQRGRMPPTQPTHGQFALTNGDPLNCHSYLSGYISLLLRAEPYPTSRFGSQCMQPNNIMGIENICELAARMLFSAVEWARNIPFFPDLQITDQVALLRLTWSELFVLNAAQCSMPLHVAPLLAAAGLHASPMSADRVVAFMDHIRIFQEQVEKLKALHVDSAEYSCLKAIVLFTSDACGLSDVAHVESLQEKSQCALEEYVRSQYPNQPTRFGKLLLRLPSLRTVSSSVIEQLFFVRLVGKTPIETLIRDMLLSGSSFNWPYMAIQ

**Q.** With `Cc1ccccc1Nc1nc(N)nc(CCl)n1` as the compound, how does the inhibition [1] read?
**A.** Its inhibition is 22.9%.

**Q.** And the inhibition [2]?
**A.** The inhibition was 0.42%.

**Q.** And the inhibition [3]?
**A.** The inhibition was -11.3%.

**Q.** What about the inhibition [4] of the same compound?
**A.** Its inhibition is 52.5% (active).

**Q.** What does the source list for `CC[n+]1cc(C)ccc1/C=C/c1ccc(N(C)C)cc1`?
**A.** inhibition [1]: 45.1% (active); inhibition [2]: 58.8% (active); inhibition [5]: 57% (active); inhibition [6]: 91.7% (active); inhibition [7]: 85.7% (active); inhibition [8]: 80% (active); inhibition [9]: -0.96%; inhibition [10]: 62.6% (active)

**Q.** Which inhibition [1] does the source give for `COc1ccc(OCC(=O)N/N=C/c2ccc(O[C@@H]3O[C@H](CO)[C@@H](O)[C@H](O)[C@H]3O)cc2)cc1` here?
**A.** Its inhibition is 20.5%.

**Q.** And the inhibition [2]?
**A.** The inhibition was 60.1% (active).

**Q.** What about the inhibition [6] of the same compound?
**A.** Its inhibition is 64.5% (active).

**Q.** And the inhibition [7]?
**A.** The inhibition was 72.1% (active).

**Q.** Which results are given for `CC(=O)Nc1ccc(NC2=C/C(=N/S(=O)(=O)c3cccs3)c3ccccc3C2=O)cc1`?
**A.** inhibition [1]: 3.29%; inhibition [2]: 9.98%; inhibition [3]: 9.81%; inhibition [4]: 49.5% (active)

**Q.** With `O=C(C1=C(c2ccccc2)C(=O)c2ccccc2C1=O)c1ccccc1` as the compound, how does the inhibition [1] read?
**A.** The inhibition was 93.3% (active).

**Q.** And the inhibition [2]?
**A.** The inhibition was 90.4% (active).

**Q.** What about the inhibition [3] of the same compound?
**A.** The inhibition was 63.8% (active).

**Q.** What about the inhibition [4] of the same compound?
**A.** Its inhibition is 66.4% (active).

**Q.** With `CCOc1ccc(C(=O)O/N=C(\N)c2ccccn2)cc1` as the compound, how does the inhibition [1] read?
**A.** Its inhibition is -0.86%.

**Q.** What about the inhibition [2] of the same compound?
**A.** The inhibition was -11.6%.

**Q.** What about the inhibition [3] of the same compound?
**A.** The inhibition was 15.8%.

**Q.** And the inhibition [4]?
**A.** The inhibition was 21.9%.

**Q.** Which results are given for `CC(C)N(CC(=O)Nc1ccc(Cl)cc1C(F)(F)F)C(=O)CCl`?
**A.** inhibition [1]: 44% (active); inhibition [2]: 35.6% (active); inhibition [3]: 25.9%; inhibition [4]: 59.2% (active)

**Q.** For `Cc1cccc(Nc2nc(N)nc(CCl)n2)c1C`, which inhibition [1] is on record?
**A.** The inhibition was 62.8% (active).

**Q.** And the inhibition [2]?
**A.** Its inhibition is 31.1% (active).

**Q.** What about the inhibition [3] of the same compound?
**A.** The inhibition was 14.2%.

**Q.** And the inhibition [4]?
**A.** Its inhibition is 55.7% (active).

**Q.** Which inhibition [1] does the source give for `Cc1nn(C)cc1C(C)NC(=O)c1cc(COc2cccc3cnccc23)on1` (stereo not given) here?
**A.** The inhibition was 18.6%.

**Q.** And the inhibition [2]?
**A.** The inhibition was 24.9%.

**Q.** What about the inhibition [3] of the same compound?
**A.** The inhibition was -5.71%.

**Q.** And the inhibition [4]?
**A.** The inhibition was 33.3%.
